The values below come from PubChem BioAssay (NCI).

About 83,000 compounds went through this panel and 20% of them were active in at least one assay; those are over-represented in the sample as a whole.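 Testing used 96-well plates and a 48-hour single-concentration exposure. Example: -40 means 40% of the starting cells died.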 Values without a mark were called inactive. Calls of active or inactive are those of the source. How the source made its calls: active means growth percent below 10; inactive means the rest.

Holding throughout (assay): NCI-60 one-dose screen, 48 h (100 = growth as untreated, 0 = no growth, -100 = all killed)
Experiment [1] relates to NCI-H23 lung. Particulars: 10 µM unless noted.
The test system of experiment [2] is NCI-H226 lung. The note with it: 10 µM unless noted.
For experiment [3], the system named is NCI-H322M lung. Particulars: 10 µM unless noted.
Experiment [4] has as its system HOP-62 NSCLC. Particulars: 10 µM unless noted.
Experiment [5] deals with NCI-H460 lung. Particulars: 10 µM unless noted.
Experiment [6] relates to HOP-92 NSCLC. The note with it: 10 µM unless noted.
In experiment [7] the test system is NCI-H522 lung. Particulars: 10 µM unless noted.
Experiment [8] concerns A549/ATCC NSCLC. The note with it: 10 µM unless noted.
The subject of experiment [9] is 786-0 renal. The note with it: 10 µM unless noted.
Experiment [10] concerns COLO 205 colon. The note with it: 10 µM unless noted.
In experiment [11] the test system is DU-145 prostate. The note with it: 10 µM unless noted.
For experiment [12], the system named is K-562 leukemia. The note with it: 10 µM unless noted.
Experiment [13] concerns MALME-3M melanoma. Particulars: 10 µM unless noted.
In experiment [14] the test system is MDA-MB-231 breast. Particulars: 10 µM unless noted.
Experiment [15] has as its system RXF 393 renal. The note with it: 10 µM unless noted.
The test system of experiment [16] is SF-268 CNS. Particulars: 10 µM unless noted.
Experiment [17] concerns SF-295 CNS. Particulars: 10 µM unless noted.
In experiment [18] the test system is SF-539 CNS. The note with it: 10 µM unless noted.
The subject of experiment [19] is UACC-257 melanoma. The note with it: 10 µM.
The test system of experiment [20] is M14 melanoma. The note with it: 10 µM unless noted.

With `CC1=C(C#N)C(C)(C)C(C#N)=C(C)N1`, the growth in [1] is 102%; in experiment [2], 105%; in experiment [3] it was 109%; in experiment [4], 109%; in experiment [5] it was 106%; in experiment [6] it was 95.6%. Also, the growth is 104% in experiment [7]; 101% in experiment [8]; 105% in experiment [9]; 115% in [10]; 106% in experiment [11]; 99.4% in [12]. The growth was 109% in experiment [13]; 104% in experiment [14]; 117% in experiment [15]; 100% in experiment [16]; 96.1% in experiment [17]; 99.3% in experiment [18]. Besides, the growth in [19] is 103%; in [20], 102%.

With `COc1ccc(-c2nc(-c3ccccc3)c(-c3ccccc3)n2C2CC2)cc1OC1CCCCC1`, the growth in [1] is 72.6%; in [2], 94%; in experiment [3], 80.4%; in [4] it was 85%; in experiment [5], 30.9%; in [6] it was 90.2%. In addition, the growth in experiment [7] is 64.2%; in experiment [8], 53.3%; in [9], 74%; in experiment [10] it was 79.9%; in [11] it was 73.2%; in experiment [12] it was 31.4%. Also, the growth was 76.5% in experiment [13]; 61.2% in [14]; 73.7% in [15]; 56.3% in [16]; 54.8% in experiment [17]; 81% in experiment [18]. In addition, the growth is 85.1% in experiment [19] and 76.7% in [20].

Take `CCC(C)NCC(=O)O` (stereo not given): the growth in experiment [1] was 108%; in experiment [2] it was 92.6%; in [3] it was 118%; in experiment [4] it was 98.2%; in [5], 108%; in experiment [6], 109%. For the same compound, the growth in experiment [7] is 78.7%; in experiment [8], 105%; in [9], 103%; in experiment [10] it was 107%; in [11], 115%; in [12] it was 96.3%. Moreover, the growth was 105% in experiment [13]; 111% in experiment [14]; 103% in experiment [15]; 107% in experiment [16]; 92.4% in experiment [17]; 92.7% in experiment [18]. In addition, the growth in experiment [19] is 112%; in experiment [20], 99.3%.

For the compound `COc1ccc(/C=C/C(=O)c2cc(OC)c(OC)c(OC)c2)cc1OCc1cn(Cc2ccc(F)cc2)nn1`, the growth in experiment [1] was 103%; in [2], 76.8%; in [3] it was 33.6%; in experiment [4], 4.52% (active); in experiment [5], 95.8%; in experiment [6], 55.9%. Further, the growth was 26.4% in [7]; 29.7% in [8]; 49.3% in experiment [9]; 66.4% in experiment [10]; 59.3% in [11]; 7.36% (active) in experiment [12]. Besides, the growth in [13] was 92.1%; in experiment [14], 81.8%; in [15], 72.2%; in experiment [16], 79.3%; in experiment [17], 68.4%; in [18], 6.59% (active). Besides, the growth is 98.3% in experiment [19] and 87.7% in experiment [20].

Regarding `COC12CC(=O)C(C(C)=O)=C(O)C1(C)c1c(O)c(C)c(O)c(C(C)=O)c1O2` (stereo not given), the growth in experiment [1] was 50.5%; in [2] it was 81.2%; in experiment [3], 71.4%; in [4], 86%; in experiment [5], 55.1%; in experiment [6], 46%. Besides, the growth in [7] is 70.1%; in experiment [8] it was 64.8%; in experiment [9], 60.8%; in experiment [10], 99.8%; in experiment [11], 90.2%; in experiment [12], 70.4%. In addition, the growth was 90.7% in [13]; 92.7% in experiment [14]; 90.3% in [15]; 78.4% in experiment [16]; 13.3% in experiment [17]; 78.5% in [18]. The growth was 90.7% in experiment [19] and 66.7% in experiment [20].

Consider `CCC1CCc2nc3sc(C(=O)Nc4ccccc4C)c(N)c3cc2C1` (stereo not given), for which the growth in [1] is 51.1%; in experiment [2] it was 62.7%; in experiment [3] it was 56.5%; in experiment [4] it was 54.5%; in [5], 31.5%; in experiment [6], 41.9%. Further, the growth in [7] is 28.6%; in experiment [8], 41.2%; in [9], 50.6%; in experiment [10], 17%; in [11] it was 22.7%; in experiment [12] it was 24.1%. The growth in experiment [13] is 28.3%; in experiment [14], 66.6%; in experiment [15], 26.1%; in experiment [16], 49.9%; in [17], 15.3%; in [18], 23.9%. Also, the growth in experiment [19] is 54.2%; in [20], 19.8%.

For `O=C(N/N=C/c1c(Cl)cccc1Cl)c1ccccc1Nc1ccnc(C(F)(F)F)c1`, the growth in experiment [1] was 46%; in [2], 65.2%; in [3] it was 58.6%; in experiment [4] it was 67.2%; in [5], 36.1%; in experiment [6] it was 71.5%. In addition, the growth is 52.6% in experiment [7]; 49.2% in [8]; 75% in [9]; 94.7% in experiment [10]; 109% in experiment [11]; 78.4% in [12]. Also, the growth in experiment [13] is 81%; in experiment [14] it was 73.8%; in [15], 49.3%; in experiment [16], 73.2%; in experiment [17] it was 72.9%; in experiment [18], 86.6%. In addition, the growth in [19] is 60.4%; in experiment [20], 71.6%.
